Screening data: PubChem, Johns Hopkins Ion Channel Center
KCNQ2 pot – KCNQ2 (rat) channel potentiation; actives 0.54% (n = 310,000); AID 2239; CHO-K1 KCNQ2, FluxOR thallium flux fluorescence; stronger effect = higher value; B-score at 10 µM;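 active = fluorescence ratio B-score at least 3 SD of library B-scores, with initial fluorescence B-score within 3 of them, cut at about 5.3 in these data; same plate scores as AID 2156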;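 note: B-score of peak minus minimum over baseline fluorescence ratio after K+ and Tl+ stimulus; positive B-score means potentiation of KCNQ2 with more thallium influx and brighter signal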
KCNQ2 inh – KCNQ2 (rat) channel inhibition; O88943; CHO-K1 KCNQ2, FluxOR thallium flux, 20 min; stronger effect = lower value; B-score at 10 µM; actives 1.1% (n = 310,000); AID 2156;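 active = fluorescence ratio B-score at most minus 3 library SDs, with starting brightness B-score within 2 library SDs, cut at about -5.5 in these data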
Of the large screens only hits and unclear results are named; the others gave an inactive call. A selection: hits, their analogues and other compounds. The true share with any hit is near 1.6%.

COc1ccccc1NC(=O)COc1ccccc1C(=O)c1cnn(-c2ccccc2)c1	KCNQ2 inh -6
COc1ccc(O)c(C(=O)c2cc(C(=O)NCCc3ccccc3)c(=O)n(CCc3ccccc3)c2)c1	none (no result: KCNQ2 pot)
CCC(C)N(C(=O)CSc1nc2ccc(OC)cc2[nH]1)C1CCS(=O)(=O)C1 (stereo not drawn)	none
COc1ccc(NCc2nnc(SCC(=O)c3ccc(OC)cc3)o2)cc1	none
CCCOP(=O)(c1ccc(N(C)C)cc1)C(O)c1c(Cl)cccc1Cl (stereo not drawn)	none
CCCCn1c(N)c(N(CCOC)C(=O)Cn2c(=O)oc3ccccc32)c(=O)[nH]c1=O	none (no result: KCNQ2 pot)
Cc1ccc(S(=O)(=O)NCCCCCC(=O)Nc2cccc(C)c2)cc1	none (no result: KCNQ2 pot)
CCC1CCCCN1CCCNC(=O)Cn1ncn2nc(-c3ccc(OC)cc3)cc2c1=O (stereo not drawn)	none (no result: KCNQ2 pot)
Cc1nc(=S)c2ccccc2[nH]1	none
Cc1ccccc1-c1nc(CN2CCCC(C(=O)NCc3cccnc3)C2)c(C)o1 (stereo not drawn)	KCNQ2 pot 9.04
Cc1c(C)c2cc(Cl)c(OCC(=O)NC3CC(C)(C)NC(C)(C)C3)cc2oc1=O	none (no result: KCNQ2 pot)
O=C(COc1ccc(Br)cc1)NC1CC1	none
CCc1cccc(C)c1NC(=O)Nc1c(Br)cnn1C	none (no result: KCNQ2 pot)
CCCC1NC(C(=O)O)Cc2c1[nH]c1ccccc21 (stereo not drawn)	none (no result: KCNQ2 pot)
Cc1ccc2nc(NC(=O)c3ccco3)sc2c1	none
CCOc1ccccc1NC(=O)c1nc(S(=O)(=O)Cc2ccccc2)ncc1Cl	none
Cc1ccc2nc(N/N=C/c3ccccc3C#N)nc(-c3ccccc3)c2c1	KCNQ2 inh -6
CC(C)Cc1nc(SCC(=O)N2CCOCC2)c2c(=O)n(C)c(=O)n(C)c2n1	none
CCN(CC)S(=O)(=O)c1cccc(-c2nnc(SCC#N)n2Cc2ccccc2)c1	KCNQ2 inh -5.67
O=C(O)c1cccc(N/N=C/c2cc(Br)cc(Br)c2O)c1	KCNQ2 pot 5.8
CC(C)c1nc(SCC(=O)N2CCOCC2)c2c(=O)n(C)c(=O)n(C)c2n1	none
Cc1ccc2nc3c(cc2c1)c(NC(=O)c1ccccn1)nn3CC(C)C	KCNQ2 inh -7.5
CC(=O)Nc1ccc(S(=O)(=O)N(C)CC(=O)OCCOc2cccc(C)c2)cc1	none (no result: KCNQ2 pot)
COc1ccc(C(c2nnnn2Cc2cccs2)N2CCN(c3ccc(F)cc3)CC2)cc1OC (stereo not drawn)	none (no result: KCNQ2 pot)
CN1/C(=C\C(=O)c2cccnc2)C(C)(C)c2ccccc21	none (no result: KCNQ2 pot)
COc1ccc(/C=C/C(=O)C2CC2)cc1COc1cccc(C)c1C	none (no result: KCNQ2 pot)
Cc1ccc(OCC(=O)Nc2ccccc2N2CCCC2)c(C)c1	KCNQ2 inh -5.6
Cc1ccc(C)c(N2CCN(c3ncccc3[N+](=O)[O-])CC2)c1	KCNQ2 inh -6.57
O=C(C[n+]1cc(Br)cc2ccccc21)c1ccc(Br)cc1	KCNQ2 inh -6.1
CCCCCCCCNc1nc(Cl)nc(NCc2ccco2)n1	none
CC(C)OC(=O)CSc1nc2c(c(C3CC=CCC3)c1C#N)CCC2 (stereo not drawn)	KCNQ2 inh -6
CCCCCc1c2c(cc(O)c1C(=O)O)OC(=O)c1c(cc(OC)cc1C(=O)CCCC)O2	KCNQ2 inh -6.7
CCOc1ccc(-c2cc(N3C(=O)Nc4ccccc4N3O)n[nH]2)cc1	none
COC(=O)c1sccc1NC(=O)c1c(C)c(-c2cccc(Cl)c2)nc2ccccc12	KCNQ2 inh -5.7
COc1ccc(C[C@H]2CN3C(=NC[C@@H]3Cc3ccccc3)N2CCNC(=O)c2ccc(C)c(Br)c2)cc1	KCNQ2 inh -5.84
COC(=O)C(Nc1ccccc1Cl)(c1cc(C)c(O)c(C)c1)C(F)(F)F (stereo not drawn)	KCNQ2 inh -7.99
CCN(CC)CC(=O)Nc1sc(C)cc1C(=O)c1ccccc1	none (no result: KCNQ2 pot)
CCN(Cc1ccccc1)Cc1ccc(OCc2ccccc2)c(OC)c1	none (no result: KCNQ2 pot)
CCC(C)NC(=O)CN1C(=O)NC2(CCc3ccccc3C2)C1=O (stereo not drawn)	none
Cc1cccc(C(=O)N[C@H](C(=O)OCC(=O)NC(=O)c2cccn2C)C(C)C)c1	none
O=S(=O)(NCCSCc1c(Cl)cccc1Cl)c1ccc2c(c1)OCCO2	KCNQ2 inh -6.8
CC(C)CCNC(=O)COc1cccc2c1OC(C)(C)C2	none
O=C(Nc1ccc2ncccc2c1)c1cc(Cl)ccc1Cl	none (no result: KCNQ2 pot)
CCOc1ccc(NC(=S)N2CCC(NC(=O)c3ccccc3C)CC2)cc1	none
O=C(CCNc1ccc(Cc2ccncc2)cc1)c1cccc([N+](=O)[O-])c1	none (no result: KCNQ2 pot)
COc1cc(COCC(O)CN2CCc3ccccc3C2)cc(OC)c1OC (stereo not drawn)	none
COc1ccc(C(=O)N(CCc2ccccc2)Cc2ccccc2)c(OC)n1	KCNQ2 inh -7.7
O=C(CSc1nnc(SCc2ccc(Cl)cc2)s1)N/N=C/c1c(Cl)cccc1Cl	KCNQ2 pot 5.4
Cc1ccccc1-c1nc(CN(C)C(C)c2ccon2)c(C)o1 (stereo not drawn)	none (no result: KCNQ2 pot)
CC(C)Sc1n[nH]c(=O)n1-c1ccccc1	none
CCN(CCNC(=O)C1CCN(Cc2nc(-c3ccc(Cl)cc3)oc2C)CC1)c1ccccc1	KCNQ2 inh -6.86
Cc1ccn(CCC(=O)NC2CC(C)(C)Cc3c2cnn3-c2ccccc2C)n1 (stereo not drawn)	none
COc1ccc(OC)c(C2Nc3ccccc3NC3=C2C(=O)CC(C)(C)C3)c1 (stereo not drawn)	none
Cn1c(Cc2cccs2)nnc1SCC(=O)Nc1ccc(C(N)=O)cc1	none (no result: KCNQ2 pot)
CC(C)Nc1nc(NC(C)C)nc(SCC(N)=O)n1	none
CN(Cc1ccc(N(C)C)cc1)C(=O)c1cc2ccccc2o1	none (no result: KCNQ2 pot)
CC(C)(C)NC(=O)C(=O)NNC(=O)COc1ccc(Br)cc1	KCNQ2 pot 6.2
COc1ccc(CNCc2ccco2)cc1OCc1ccccc1	none
COc1ccccc1NC(C)C(=O)N/N=C/c1ccccc1OCc1cccc(Br)c1 (stereo not drawn)	KCNQ2 inh -6.3
Cc1ccc(NS(=O)(=O)c2cccc(C(=O)NCC(c3ccc(F)cc3)N3CCOCC3)c2)cc1 (stereo not drawn)	none (no result: KCNQ2 pot)
CCc1ccc(NC(=S)N(CCCN2CCOCC2)Cc2ccco2)cc1	KCNQ2 pot 6.62
COCCN1C(=O)/C(=C/c2ccc(Oc3ccc([N+](=O)[O-])cn3)c(OC)c2)SC1=Nc1ccccc1	KCNQ2 inh -6.87
COc1ccc(S(=O)(=O)Nc2ccc(N3CCOCC3)cc2)cc1	none
O=C(Nc1ccnn1C1CCN(CCCC2CCCC2)CC1)c1ccccc1Cl	none
CC(Oc1ccc(F)cc1)C(=O)Nc1cc(S(=O)(=O)N2CCCCC2)ccc1N1CCOCC1 (stereo not drawn)	none (no result: KCNQ2 pot)
CCN1CCN(S(=O)(=O)c2cc(OCC(=O)NC3CCCCC3)c(C)cc2Cl)CC1	KCNQ2 pot 11
Cc1noc(C)c1CSCC(=O)N1CCN(c2ccc([N+](=O)[O-])cc2)CC1	none (no result: KCNQ2 pot)
Oc1cc2c(cc1CN1CCN(c3cccc(C(F)(F)F)c3)CC1)CCC2	KCNQ2 inh -7.3
